Inconclusive results are not listed. Where a call stands in place of a potency, no number is given. Calls of active or inactive are those of the source. The call rests on the fitted dose curve; in most records, active means well fitted cell-killing curve with a large enough effect; inconclusive means small, poorly fitted or top-dose-only effect; inactive means flat fitted curve, though single readings scatter.
Potency means the concentration at half of the fitted maximal effect.

This experiment is described as follows: qHTS of pediatric cancer cell lines to identify multiple opportunities for drug repurposing: Primary screen for control Hh wild type fibroblast cells (AID 1347106). Further: nearly all actives have a fitted effect of over 55% in size. The following applies: Hh wild-type fibroblast viability, CellTiter-Glo luminescence, 48 h; series mostly up to 46 µM. The text has this: Drug repurposing or repositioning has been offered as a strategy for drug development in oncology programs. This approach has special potential for childhood cancers and other rare or orphan diseases, where the expected return on new drug development has been a disincentive to pharmaceuticals.
In this project we exploit the poly-pharmacology of drugs to discover new indications via phenotypic screening of a panel of 19 well-characterized cell lines derived from solid tumors seen in children and adolescents. The goal is to identify approved drugs with previously unrecognized anticancer properties that has the potential to reveal new mechanisms and biological processes involved in carcinogenesis or drug resistance. We employed a titration-based paradigm (quantitative high-throughput screening or qHTS), where all compounds were tested at multiple concentrations for their effect on cell viability. Concentration-response curves (CRCs) were derived directly from the primary screen, and both potency and efficacy values were used to identify compounds with robust bioactivity profiles. We screened the NIH Chemical Genomics Center (NCGC) Pharmaceutical Collection (NPC) and Mechanism Interrogation Plate (MIPE) small molecule collections of approved and investigational compounds against these cell lines; and measured metabolically active cells after 48 hours of compound treatment as a proxy for cell viability.
Assay Submitter: Nathalia J. Martinez, National Center for Advancing Translational Sciences, National Institutes of Health, Rockville, MD, USA; email: natalia.martinez@nih.gov
[1] Shen, M et al. Quantitative high-throughput phenotypic screening of pediatric cancer cell lines identifies multiple opportunities for drug repurposing. Oncotarget 2017 Dec 19;9(4):4758-4772. PMID 29435139.
The cells were obtained from University of North Carolina (UNC), Pediatric Preclinical Testing Program (PPT), and Coriell Institute (CI).
qHTS cell viability assay:
Cells were assayed in growth media at a density of 500-1,000 cells/well. Five microliters of cells were dispensed into 1,536-well, white, solid-bottom, TC-treated plates (Greiner Bio One) using a multidrop dispenser and incubated at 37 degrees C, 5% CO2, under a humidified atmosphere for 5 hours. Twenty-three nanoliters of compounds and controls (neutral control DMSO or positive control bortezomib at final concentration of 2.3 µM) were subsequently transferred by Kalypsys pintool. For primary screens, the MIPE collection was tested at 11-point dilutions (final concentrations range from 0.78 nM to 46 µM) and the NPC collection at 8-point dilutions (final concentrations range from 0.59 nM to 46 µM). Compounds tested in follow-up screens were assayed at 11-point dilutions. Cells were incubated for 48 hours, followed by addition of 3 µL of CellTiter-Glo (Promega). After a 15 min incubation at room temperature, samples were analyzed for luminescence intensity using a ViewLux High-throughput CCD imager equipped with clear filters.
(In general: Quantitative high-throughput screening tests each substance at several concentrations.)
Regarding `CC(C)C[C@H](CC(=O)O)C(=O)N[C@@H](Cc1c[nH]c2ccccc12)C(=O)N[C@@H](C)c1ccccc1`, the Potency entry was “inactive”.
`CON=C(C(=O)N[C@@H]1C(=O)N2C(C(=O)OCOC(=O)C(C)(C)C)=C(C=Cc3scnc3C)CS[C@H]12)c1csc(N)n1`: the Potency result is “inactive”.
Consider `OC[C@H]1O[C@@H](n2cnc3c2NC=NC[C@@H]3O)C[C@H]1O`, for which the Potency entry was “inactive”.
In the case of `Cc1c(NC(=O)c2ccc(C(C)(C)C)cc2)cccc1-c1cn(C)c(=O)c(Nc2ccc(C(=O)N3CCOCC3)cc2)n1`, the Potency result was “inactive”.
For `Oc1ccc(C2CCN(c3ccnc4ccccc34)CC2)cc1O`, the Potency entry was “inactive”.
Under `Cc1c(O)cccc1C(=O)N[C@@H](CSc1ccccc1)[C@H](O)CN1C[C@H]2CCCC[C@@H]2C[C@@H]1C(=O)NC(C)(C)C` stands “inactive”.
As for `O=c1c(-c2ccc(O)cc2)coc2cc(O)ccc12`, the Potency result was “inactive”.
With `C[C@H]1[C@H](NC(=O)C(=NOC(C)(C)C(=O)O)c2csc(N)n2)C(=O)N1S(=O)(=O)O`, the Potency result was “inactive”.
On to `N#CC1(c2ccc(NC(=O)c3cccnc3NCc3ccncc3)cc2)CCCC1`, for which the Potency result was “inactive”.
Regarding `C=CCc1ccc(O)c(-c2ccc(O)c(CC=C)c2)c1`, the Potency result is “inactive”.
With `O=C(O)C=Cc1ccc(O)c(O)c1`, the Potency result was “inactive”.
As to `CCC(=O)O[C@]1(C(=O)CO)CC[C@H]2[C@@H]3CCC4=CC(=O)CC[C@]4(C)[C@@H]3CC[C@@]21C`, the Potency result was “inactive”.
Turning to `NC(=O)c1cccc2[nH]c(-c3ccc([C@H]4CCCN4)cc3F)nc12`, the Potency entry is “inactive”.
As for `N#Cc1ccc(NC(=O)Nc2ccccc2Br)c2n[nH]nc12`, the Potency entry is “inactive”.
For `O=C1NC(=O)C(=Cc2ccc(-c3ccc(F)cc3)o2)S1`, the Potency result is “inactive”.
The figure for `O=C1c2ccccc2-[n+]2ccc3c([nH]c4ccccc43)c21` is 9.35 µM (active); for `CO[C@@H](C(=O)N1Cc2[nH]nc(NC(=O)c3ccc(N4CCN(C)CC4)cc3)c2C1)c1ccccc1` it is 9.35 µM (active).
Take `CC(=O)Oc1cc2c(s1)CCN(C(C(=O)C1CC1)c1ccccc1F)C2` (stereo not given): the Potency entry was “inactive”.
On to `CC#CCn1c(N2CCC[C@@H](N)C2)nc2c1c(=O)n(Cc1nc(C)c3ccccc3n1)c(=O)n2C`, for which the Potency entry is “inactive”.
For `CCc1ccc(OCc2ccccc2C(=O)Nc2ccc3nc(C)cc(N)c3c2)cc1`, the Potency is 9.35 µM (active).
The entry for `COc1ccc(-c2cc(=O)c3c(O)cc(O)cc3o2)cc1O` is “inactive”; for `O=c1cc(N2CCOCC2)oc2c(-c3cccc4c3sc3ccccc34)cccc12` it is “inactive”.
`CNC(=O)c1ccccc1Sc1ccc2c(C=Cc3ccccn3)n[nH]c2c1`: the Potency result is “inactive”.
On to `O=C1NCC2(CCN(CCc3ccccc3)CC2)O1`, for which the Potency result was “inactive”.
For `CC=CC(=O)N(CC)c1ccccc1C`, the Potency result is “inactive”.
With `COc1ccc(-c2coc3cc(O)ccc3c2=O)cc1`, the Potency result is “inactive”.
On to `CCOC1OC(=O)C[C@H]1NC(=O)[C@@H]1CCCN1C(=O)[C@@H](NC(=O)c1ccc(N)c(Cl)c1)C(C)(C)C` (stereo not given in full), for which the Potency result was “inactive”.
Under `NC(=O)c1ccc2nc(-c3ccc(Oc4ccc(Cl)cc4)cc3)[nH]c2c1` stands “inactive”.
Consider `Clc1cc(Cl)cc(CNc2ncncc2-c2ccc3c(c2)OCO3)c1`, for which the Potency result is “inactive”.
On to `O=C1NC(=O)C(=Cc2ccc3nccnc3c2)S1`, for which the Potency result is “inactive”.
With `CCCCCCCCCCCC1=C(O)C(=O)C=C(O)C1=O`, the Potency entry was “inactive”.
As to `C=C1C(=O)OC2C=C(C)CCC=C(C)CCC12` (stereo not given), the Potency entry was “inactive”.
For `CO[C@H]1C[C@@H]2CC[C@@H](C)[C@@](O)(O2)C(=O)C(=O)N2CCCC[C@@H]2C(=O)O[C@H]([C@@H](C)C[C@@H]2CC[C@H](O)[C@H](OC)C2)CC(=O)[C@H](C)C=C(C)[C@@H](O)[C@@H](OC)C(=O)[C@H](C)C[C@H](C)C=CC=CC=C1C`, the Potency entry is “inactive”.
Regarding `CC(=Cc1ccccc1)C=C1SC(=S)N(CC(=O)O)C1=O`, the Potency entry is “inactive”.
In the case of `Clc1ccc(-c2nc3sccn3c2C=NOCc2ccc(Cl)c(Cl)c2)cc1`, the Potency entry is “inactive”.
As to `CC(C)[C@H](CO)Nc1nc(Nc2ccc(C(=O)O)c(Cl)c2)c2ncn(C(C)C)c2n1`, the Potency entry is “inactive”.
Regarding `c1ccc2c(Cc3c[nH]c4ccccc34)c[nH]c2c1`, the Potency is 4.69 µM (active).
As to `COc1cc(NC(=O)c2ccc(-c3ccc(Cl)cc3)o2)cc(OC)c1`, the Potency was 10.5 µM (active).
Regarding `CO[C@H]1C(=O)[C@]2(C)[C@@H](OC)C[C@H]3OC[C@@]3(OC(C)=O)[C@H]2[C@H](OC(=O)c2ccccc2)[C@]2(O)C[C@H](OC(=O)[C@H](O)[C@@H](NC(=O)OC(C)(C)C)c3ccccc3)C(C)=C1C2(C)C`, the Potency entry is “inactive”.
Turning to `CCN(CC)CCNC(=O)c1ccc(N)cc1`, the Potency entry is “inactive”.
